Bioassay records (PubChem)
This is a sample that favours compounds with a hit; in the whole collection about 21% have one here.
DRD3 antagonist: antagonists of human D3 dopamine receptor; D3R cells, DiscoveRx beta-arrestin luminescence, antagonist mode; stronger effect = lower value; max response, negative = inhibition, %; hit rate 2.5% among 360,000; P35462; in the data active means max response below about -50%; inconclusive means no clear call, values can overlap the other calls; further: on the % scale 0 is the no-effect control and ±100 the full control effect
Target sequence (P35462 whole entry, looked up): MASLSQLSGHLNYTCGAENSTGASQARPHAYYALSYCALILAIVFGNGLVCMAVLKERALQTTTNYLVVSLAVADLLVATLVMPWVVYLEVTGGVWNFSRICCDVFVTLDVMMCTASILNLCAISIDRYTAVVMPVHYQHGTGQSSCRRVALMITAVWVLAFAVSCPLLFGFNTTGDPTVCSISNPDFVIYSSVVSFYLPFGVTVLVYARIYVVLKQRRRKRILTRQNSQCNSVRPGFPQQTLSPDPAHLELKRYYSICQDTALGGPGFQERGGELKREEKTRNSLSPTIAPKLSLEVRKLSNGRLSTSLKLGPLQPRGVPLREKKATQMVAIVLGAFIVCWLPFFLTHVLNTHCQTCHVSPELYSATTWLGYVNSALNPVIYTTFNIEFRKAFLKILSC
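Cells plated overnight at 1500 cells/well, then exposed to library compounds with dopamine controls for 90 minutes at 37 degrees C. DiscoveRx reagent added for 30–60 minutes at room temperature; luminescence read, quantitative HTS format.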
D3 ag: D3 dopamine receptor (human) agonism; P35462; D3R DiscoveRx beta-arrestin cells, luminescence, 90 min; hit rate 0.58% among 410,000; AID 652048; max activation, %; in the data active means max activation above about 30%; further: 0% is about no effect
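Agonist mode: compounds and dopamine controls were applied to plated cells for 90 min at 37 degrees C after an overnight attachment at 1500 cells/well. Luminescent read-out followed 30 - 60 minutes at room temperature with DiscoveRx detection reagent.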
TDP1 cell noCPT: qHTS for Inhibitors of human tyrosyl-DNA phosphodiesterase 1 (TDP1): qHTS in cells in absence of CPT; Potency, µM (titrated, usually from 46.2 µM), without a hit: at the highest dose activity change, negative = growth inhibition, actives largely listed as inhibitors; AID 686978, 2013; hit rate 15% among 420,000; DT40 Tdp1-/- hTDP1 cells, no CPT, ATP luminescence, 48 h; further: potency means the concentration at half of the fitted maximal effect; on the % scale 0 is the no-effect control and ±100 the full control effect; nearly all actives have a fitted effect of over 55% in size
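Growth of hTDP1-complemented DT40 Tdp1-knockout cells is measured by ATP luminescence after at least 48 hr compound exposure at 37 °C, with DMSO substituting for the 20 nM CPT used in the parallel screen.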
IL-1B inflam inh: blocks inflammasome-driven IL-1 beta release; hit rate 4.7% among 360,000; THP-1 LPS/ATP IL-1B secretion, AlphaLISA, 16 h; stronger effect = lower value; activity change, % at 57.5 µM; AID 743279; in the data active means activity change below about -50%; inconclusive means mostly about -30% to -49%; further: on the % scale 0 is the no-effect control and ±100 the full control effect
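THP-1 cells pretreated 1 hr with compounds (up to 57.5 uM final), then stimulated with LPS (250 ng/mL final) plus ATP (1.25 mM final); secreted IL-1B measured by AlphaLISA after 16 hr, decreased signal indicating inhibition.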
TDP1 cell CPT: DT40-hTDP1 cell growth loss with CPT; chicken DT40 Tdp1-/-;hTDP1 cells + 20 nM CPT, ATP luminescence, 48 h; Potency, µM (titrated, usually from 46.2 µM), for the others: at the highest dose activity change, negative = growth inhibition, hits mostly inhibitors; hit rate 12% among 420,000; AID 686979; further: potency means the concentration at half of the fitted maximal effect; on the % scale 0 is the no-effect control and ±100 the full control effect; nearly all actives have a fitted effect of over 55% in size
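Cell growth measured by CellTiter-Glo luminescence after a minimum 48 h, 37 C compound exposure with 20 nM CPT in Tdp1-knockout DT40 cells stably expressing hTDP1, seeded 400/well; qHTS titration format.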
ClpP mod: qHTS Assay for Activators of ClpP; ATP-dependent Clp protease proteolytic subunit (Bacillus subtilis (strain 168)), P80244; purified B. subtilis ClpP, FRET peptide cleavage, 20 min; Potency, µM (series often up to 57.5 µM), inactives show at the top dose activity change, negative = active; hit rate 1.9% among 340,000; AID 651965, 2013; active means well fitted falling curve with a large enough effect; inconclusive means small, poorly fitted or top-dose-only effect; inactive means no such curve, though single readings can be large or run the other way; further: potency means the concentration at half of the fitted maximal effect; the source files actives as falling curves though it sought activators and does not explain the sign; nearly all actives have a fitted effect of over 65% in size
Target sequence (P80244 whole entry, looked up): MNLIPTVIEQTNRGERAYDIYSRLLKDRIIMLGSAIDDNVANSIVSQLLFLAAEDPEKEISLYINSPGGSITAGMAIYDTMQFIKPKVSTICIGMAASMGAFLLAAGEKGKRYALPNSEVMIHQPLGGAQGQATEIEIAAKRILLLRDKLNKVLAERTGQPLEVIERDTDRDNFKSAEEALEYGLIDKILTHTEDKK
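Buffer: 100 mM Tris/HCl pH8, 100 mM KCl, 0.05% low protease BSA, 2.5% glycerol, 0.01% Tween-20. ClpP 10 microg/mL final; 20 min RT; delta FRET normalized to ADEP and DMSO controls.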
* hit, by the source's call; ? = inconclusive; · = no result shown; [ ] = dose if it differs, or a comment. Unless noted, the call rests on the fitted dose curve; in most records, active means well fitted inhibition curve with a large enough effect; inconclusive means small, poorly fitted or top-dose-only effect; inactive means flat fitted curve, though single readings scatter.

SMILES | DRD3 antagonist | D3 ag | TDP1 cell noCPT | IL-1B inflam inh | TDP1 cell CPT | ClpP mod
Cc1c2cnn(CC(=O)NCc3ccc(F)cc3)c(=O)c2c(C)n1Cc1cccc(Cl)c1 | · | -3 | 4.1µM* | · | 4.1µM* | -6%
COc1ccc(-c2csc(NC(=O)c3cc(C)oc3C)n2)cc1OC | 16 | 1 | 18µM* | -84* | ? | -9%
Cc1ccc(C(=O)N(CCc2ccccc2)Cc2ccccc2)cc1S(=O)(=O)N1CCOCC1 | 1 | -6 | 23µM* | -22 | 15µM* | -1%
O=C(COc1ccc2ccc(=O)oc2c1)Nc1c(Cl)cccc1C(F)(F)F | 5 | 0 | 23% | 1 | -6% | 3%
CCCCC(=O)Nc1ccc(C2C(=O)c3ccccc3C2=O)cc1 | 11 | 18 | ? | -3 | -24% | 1%
COc1ccc(CN(C)C(=O)c2ccc(COc3ccccc3)cc2)c(OC)c1 | -5 | -16 | 9.2µM* | -8 | 18µM* | ·
Cc1ccc(Sc2ccc(NC(=O)CCl)cc2)cc1C | -10 | 1 | ? | -79* | 23µM* | 2%
O=C(c1cnn(-c2nccc(-c3ccco3)n2)c1C1CC1)N1CCCCC1c1cccnc1 (stereo not drawn) | · | · | -8% | · | 14%[9.04 µM] | ·
COc1ccc(NC(=O)C2C3C=CC(C3)C2C(=O)NCc2ccco2)c(OC)c1 (stereo not drawn) | -56* | 0 | -14% | 19 | 2% | 1%
O=C1CCN(S(=O)(=O)c2ccccc2)CCN1CCOCc1cccc(F)c1 | 32 | 28 | -32% | 10 | -25% | 0%
O=C(NCCOCCn1c(=O)oc2ccccc21)Nc1ccc(F)cc1F | · | -9 | 12µM* | · | 10µM* | 1%
CC(C)NC(=O)C1(C)CCN1C(=O)c1ccc2c(c1)OCO2 (stereo not drawn) | 9 | 7 | -13% | 16 | 3% | -1%
Cc1ccc(-c2nc3ccccn3c2Nc2ccc3c(c2)OCO3)o1 | · | -5 | ? | · | ? | 5%
COc1ccccc1CN1CCC2(CC1)CCN(C(=O)c1ccco1)CC2 | · | · | -5% | · | 18% | ·
COc1ccc(S(=O)(=O)N2CCOCC2)cc1NC(=O)c1c(C)noc1C | 14 | 5 | 0% | 3 | 7% | 0%
Cc1nc(SC(C)C(=O)c2c(N)n(C)c(=O)n(C)c2=O)c2c(C)c(C)sc2n1 (stereo not drawn) | -1 | 5 | ? | -27 | ? | -2%
COc1cc(C(CCN2CCCC2)c2c(OC)cc(OC)c3c(C)cc(=O)oc23)cc(OC)c1OC (stereo not drawn) | 0 | -46 | 23µM* | 7 | 13µM* | -19%
O=C1C2=C(Nc3ccccc3SC2c2ccc(Cl)c(Cl)c2)c2ccccc21 (stereo not drawn) | · | -13 | 26µM* | · | 15µM* | -2%
COc1ccc(C(=O)CC(=O)C(=O)Nc2cccc(C(C)=O)c2)cc1 | 8 | 6 | ? | 26 | 4% | ·
COCCN1C(=O)COc2ccccc2C1C(=O)NC1CCCCC1 (stereo not drawn) | 0 | -6 | -25% | 28 | -3% | 0%
COc1ccc(-c2coc3c(O)c(OC)ccc3c2=O)cc1 | · | · | ? | · | -22% | ·
Oc1ccc(/C=N/NC(=S)NC2CC3CCC2C3)cc1 (stereo not drawn) | 4 | 3 | ? | -66* | ? | ·
O=c1[nH]c(-c2ccc(Cl)cc2)cs1 | 0 | -2 | -24% | -55* | ? | ·
CCOC(=O)c1c(CN2CCN(c3ccccc3)CC2)oc2ccc(O)cc12 | 10 | 4 | ? | 67 | ? | 0%
CCc1nc2c(OCc3ccc(Cl)cc3Cl)cccn2c1N(C)C(=O)c1ccccc1F | ? | -12 | ? | -27 | ? | -4%
SMILES | DRD3 antagonist | D3 ag | TDP1 cell noCPT | IL-1B inflam inh | TDP1 cell CPT | ClpP mod
CCOc1ccc2nc(N3CCCC(C(=O)NC4CCCC4)C3)sc2c1 (stereo not drawn) | 46 | 15 | 21µM* | 19 | ? | 0%
CCOc1ccc2[nH]c(=O)c(C(c3nnnn3C3CCCCC3)N3CCN(CC)CC3)cc2c1 (stereo not drawn) | 8 | -16 | -17% | 2 | -28% | 25µM*
CCc1cc2c3c(c(=O)oc2cc1OC(C)C(=O)O)CCCC3 (stereo not drawn) | -17 | 9 | -23% | 0 | -26% | 4%
CCN(CC)c1ccc(NC(=S)Nc2ccc(F)cc2)cc1 | -22 | -1 | 23µM* | ? | ? | ·
Cc1ccc2oc(=O)n(CCNC(=O)Nc3ccc(C)c(F)c3)c2c1 | · | 2 | 23µM* | · | ? | 0%
CC(=O)c1c(N2CCOCC2)[nH]c(-c2ccccc2)nc1=S | -10 | -4 | ? | 36 | 16µM* | -4%
CC(=O)NC(NC(=S)Nc1ccccc1Br)C(Cl)(Cl)Cl (stereo not drawn) | 0 | -1 | -18% | -8 | 31% | ·
Nc1nc(N)c2cc(Sc3ccc(Cl)cc3)ccc2n1 | 30 | 8 | 1µM* | ? | 3.7µM* | 5%
Cc1c(CNC(=O)c2c([N+](=O)[O-])cnn2C)cnn1C | -14 | -7 | 10% | 13 | 11% | ·
Cc1ccc(-n2nc(CC#N)c(C#N)c2N)cc1 | -14 | 1 | -20% | 20 | -5% | -2%
O=C1c2ccccc2-c2onc3c(N4CCN(CCO)CC4)cc(N4CCN(C(=O)c5ccco5)CC4)c1c23 | -5 | -10 | 15µM* | ? | ? | ·
CN(CC(=O)Nc1ccc(Cl)c(Cl)c1)C(=O)C1CCC1 | 17 | -7 | ? | ? | 2% | 8%
COc1ccc(CCNC(=O)c2cc(-c3ccccn3)nc3c(Cl)cccc23)cc1OC | 1 | -7 | ? | 4 | -21% | ·
Cc1ccccc1NC(=O)CSc1nc2ccc(NC(=O)CCc3ccccc3)cc2s1 | · | 4 | 9.2µM* | · | ? | -12%
CCc1ccc(NC(=O)CC2C(=O)N(c3ccc(C)cc3)C(=O)N2C2CCCC2)cc1 (stereo not drawn) | · | -14 | 21µM* | · | ? | 3%
Oc1cccc2ccc(Nc3ccccn3)nc12 | 23 | 7 | 3.7µM* | -110* | 1.6µM* | -2%
COc1cc(C=Nc2ccccc2C(=O)Nc2ccccc2)cc(OC)c1OC | -5 | -2 | -13% | -22 | 5% | 25µM*
